These results are taken from PubChem BioAssay (NCATS).

For orientation: viability means a read-out of living cells in per cent, often relative to untreated cells.

Records with an inconclusive call do not appear. The source made the active and inactive calls. The call rests on the fitted dose curve; in most records, active means well fitted cell-killing curve with a large enough effect; inconclusive means small, poorly fitted or top-dose-only effect, or effect the other way; inactive means no such curve, though single readings can be large or run the other way.
Potency means the concentration at half of the fitted maximal effect.

The assay is described as follows: Quantitative highthroughput screen to assess conditional lethalithy of NOMO1 cells grown in Human Plasma-Like Medium with dialyzed fetal bovine serum (HPLM+ds) (AID 1963878). Further: nearly all actives have a fitted effect of over 35% in size. To be noted: NOMO1 AML cells in HPLM+ds, CellTiter-Glo viability, 48 h; series mostly up to 45.8 µM; viability: at the top concentration. The text has this:
Assay Provider: Jason Cantor Ph.D.
Department of Biochemistry
University of Wisconsin-Madison, Madison, WI, USA
Chemical screening studies have identified drug sensitivities across hundreds of cancer cell lines but most putative therapeutics fail to translate. Discovery and development of drug candidates in models that more accurately reflect nutrient levels in human blood is a major challenge. Here we performed high-throughput screens in conventional versus Human Plasma-Like Medium (HPLM) to identify compounds that were "missed" when screening using the artificial culture condition. Sets of conditional anticancer compounds spanned phases of clinical development and included non-oncology drugs were assessed. […] We also traced conditional phenotypes for several chemotherapeutics to availability of HPLM-specific metabolites and confirmed others for compounds whose reported targets are encoded by nonessential genes. Our findings establish generalizable strategies for exploiting conditional lethality in HPLM to reveal therapeutic candidates and mechanisms of action in cancer cells.
Described herein are the results of each viability screens against three cell lines: NOMO1 (an acute myeloid leukemia cell line); P12-Ichikawa (a T-cell acute lymphoblastic leukemia); and SEM (a B-cell ALL). Each assay was screened using 3 different cell culture media: homemade human plasma-Like medium with 10% dialyzed fetal bovine serum (HPLM+ds); RPMI1640 with 10% untreated FBS and 5mM glucose (RPMI+s); and RPMI1640 with 10% dialyzed fetal bovine serum and 5 mM glucose (RPMI+ds).
PROTOCOL TABLE (as described by Inglese J, Shamu CE and Guy RK. 2007)
SEQUENCE No. (e.g., 1, 2, 3, etc.); […] (e.g., Cells, Incubation, Reagent, etc.); VALUE and DESCRIPTION.
1; Cells; 5 uL; white, solid bottom 1536-well Greiner assay plate.
2; Compounds; 23 nL; Kalypsis pin tool (Wako USA) equipped with a 1536-well pin head to transfer to the assay plates.
3; Incubation; 48 hours; 37C incubation.
4; Reagent; 3 uL; CellTiter Glo (Promega).
5; Incubation; 5 min, room temperature
6; Detection; Luminescence, Viewlux PerkinElmer.
NOTES (numbers refer to Sequence numbers above)
1. Briefly, 5 ul of cell reagent was dispensed using a Multidrop Combi Dispenser. The NOMO1 and SEM cells were plated at 500 cells/well and the P12-Ichikawa line at 1000 cells/well.
2. After seeding the cells, 23 nL of MIPE 4.1 library compounds (in DMSO) were added to each plate using a Kalypsys 1536 Pintool dispenser. Bortezomib at final concentration of […] and DMSO were added to each plate as positive and negative controls respectively. For each screen, MIPE 4.1 compounds were added over an eleven-point concentration range […] in 3-fold dilutions.
3. Each plate was covered with a stainless steel gasketed lid to prevent evaporation and incubated for 48 hour at 37C, 95% relative humidity, and 5% CO2.
4-5. Three microliter CellTilter-GloTM luminescent substrate mix (Promega) reagent was added to the assay plate and incubated at room temperature for 5 min.
6. The luminescence signal was measured using a ViewLux (PerkinElmer) multiplate reader with a 2 second exposure time per plate. Data for each compound were normalized as percent viability such that measurements for DMSO and the empty well controls in each plate were defined as 100% and 0%, respectively.
For orientation: Cellular ATP, detected with luciferase, serves as a proxy for viable cell number.
On to `Cc1cn(CCN2CCN(c3ccccc3-c3cc(C#N)cc(C(=O)NCCCN4CCCC4)c3)CC2)c2ccccc12`, for which the Potency is 8.31 µM (active).

For `COC(=O)[C@H](CCCN=C(N)N)NS(=O)(=O)c1ccc(C)cc1`, the Potency is 6.62 µM (active).

With `C[C@H](CCC(=O)O)[C@H]1CC[C@H]2[C@@H]3[C@H](O)C[C@@H]4C[C@H](O)CC[C@]4(C)[C@@H]3CC[C@]12C`, the “viability” value was 114% (inactive).

Turning to `C[C@@H](c1ncncc1F)[C@](O)(Cn1cncn1)c1ccc(F)cc1F`, the “viability” value is 91.1% (inactive).

For `Clc1ccc(CCC(Cn2ccnc2)Sc2c(Cl)cccc2Cl)cc1` (stereo not given), the “viability” value was 94.5% (inactive).

Consider `O=C(O)c1ccc(-c2c[nH]c3ncc(-c4ccccc4)cc23)cc1C1CCCC1`, for which the “viability” value is 89.3% (inactive).

In the case of `CCN(CC)CCOc1ccc(C(=C(Cl)c2ccccc2)c2ccccc2)cc1`, the “viability” value is 77% (inactive).

Turning to `COc1cc2nc(N3CCN(C(=O)C4CCCO4)CC3)nc(N)c2cc1OC` (stereo not given), the “viability” value is 93.6% (inactive).

Turning to `CCOCC(O)COc1ccc(NC(=O)CC[S+](C)C)cc1` (stereo not given), the “viability” value is 101% (inactive).

As for `Nc1ccn(C[C@@H](CO)OCP(=O)(O)O)c(=O)n1`, the “viability” value was 115% [at 23.2 µM] (inactive).

For `CN(CCOc1ccc(NS(C)(=O)=O)cc1)CCc1ccc(NS(C)(=O)=O)cc1`, the “viability” value was 106% (inactive).

Take `CCCc1nc(C)c2c(=O)[nH]c(-c3cc(S(=O)(=O)N4CCN(CC)CC4)ccc3OCC)nn12`: the Potency was 9.35 µM (active).

For `Clc1ccc2c(c1)C(N1CCNCC1)=Nc1ccccc1O2`, the “viability” value was 95.4% (inactive).

`CC(C)=CCCC(C)=CCCC(C)=CCCC(C)=CCCC(C)=CCCC(C)=CCCC(C)=CCCC(C)=CCCC(C)=CCO`: the “viability” value was 108% (inactive).

`Cc1coc2c1C(=O)C(=O)c1c-2ccc2c(C)cccc12`: the “viability” value was 101% (inactive).

With `Cc1ccc(C(=O)c2cc(O)c(O)c([N+](=O)[O-])c2)cc1`, the “viability” value was 86.6% (inactive).

For `FC(F)(F)c1ccc(Nc2nc3ccc(Oc4ccnc(-c5ncc(C(F)(F)F)[nH]5)c4)cc3[nH]2)cc1`, the “viability” value is 81.3% (inactive).

Consider `O=c1c(-c2ccc(O)cc2)coc2cc(O)ccc12`, for which the “viability” value is 107% (inactive).

For `CO[C@@H](C(=O)N1Cc2[nH]nc(NC(=O)c3ccc(N4CCN(C)CC4)cc3)c2C1)c1ccccc1`, the Potency was 0.0469 µM (active).

Consider `CCN(C(=O)c1c(O)c2c(Cl)cccc2n(C)c1=O)c1ccccc1`, for which the Potency was 1.32 µM (active).

For `CNC1CCCN(c2c(F)cc3c(=O)c(C(=O)O)cn(C4CC4)c3c2OC)C1` (stereo not given), the “viability” value was 81.2% (inactive).

With `Nc1nnc(-c2cccc(Cl)c2Cl)c(N)n1`, the “viability” value is 109% (inactive).

For the molecule `N#CC[C@H](C1CCCC1)n1cc(-c2ncnc3[nH]ccc23)cn1`, the Potency was 7.43 µM (active).

With `Cc1c(-c2cccc3c(CCCOc4cccc5ccccc45)c(C(=O)O)n(Cc4cccnc4)c23)c(COc2ccc(N3CCN([S+](=O)([O-])N(C)C)CC3)cc2)nn1C`, the “viability” value is 69.9% (inactive).

Consider `O=C(O)c1cccc(-c2noc(-c3ccccc3F)n2)c1`, for which the “viability” value is 106% (inactive).

With `Cc1ncc([N+](=O)[O-])n1CC(C)O` (stereo not given), the “viability” value was 98.9% (inactive).

For the molecule `CC(C)c1ccc2oc3nc(N)c(C(=O)O)cc3c(=O)c2c1`, the “viability” value was 101% (inactive).

In the case of `O=c1[nH]c(-c2ccc(C(F)(F)F)cc2)nc2c1CSCC2`, the “viability” value was 106% (inactive).

Turning to `CC(C)(C)c1cc(C(C)(C)C)c(NC(=O)c2c[nH]c3ccccc3c2=O)cc1O`, the “viability” value was 98.9% (inactive).

On to `O=C(NCCCCN1CCOCC1)c1cc2ccccc2o1`, for which the “viability” value was 103% (inactive).

In the case of `OC[C@H]1O[C@@H](n2cnc3c2NC=NC[C@@H]3O)C[C@H]1O`, the “viability” value was 103% (inactive).

`S=C(NCc1ccc2c(c1)OCO2)N1CCN(c2ncnc3c2oc2ccccc23)CC1`: the Potency was 38.2 µM (active).

Regarding `CCC(c1ccc(O)cc1)C(CC)c1ccc(O)cc1` (stereo not given), the “viability” value was 72.8% (inactive).

On to `CCCCN(CCCC)CCC(O)c1cc2c(Cl)cc(Cl)cc2c2cc(C(F)(F)F)ccc12` (stereo not given), for which the “viability” value was 99.1% (inactive).

Regarding `Cc1cnc(Nc2ccc(N3CCN(C)CC3)cc2)nc1Nc1cccc(S(=O)(=O)NC(C)(C)C)c1`, the Potency is 14.8 µM (active).

`O=C(Cc1cccc(OC(F)(F)F)c1)Nc1ccc(CCCCc2nnc(NC(=O)Cc3ccccn3)s2)nn1`: the “viability” value is 87% (inactive).

With `Clc1ccc(C(Cn2ccnc2)OCc2c(Cl)cccc2Cl)c(Cl)c1` (stereo not given), the “viability” value was 102% (inactive).

Regarding `Cc1ccccc1C(C(=O)NC1CCCC1)N(C(=O)Cn1cnc2ccccc21)c1cccc(F)c1` (stereo not given), the “viability” value was 79.1% (inactive).

Consider `Cc1ccc(S(=O)(=O)Nc2nc3ccccc3nc2Nc2ccc3nsnc3c2)cc1`, for which the Potency is 1.02 µM (active).

Regarding `CCOC(=O)[C@H](CCc1ccccc1)N[C@@H](C)C(=O)N1[C@@H](C(=O)O)C[C@H]2CCC[C@@H]21`, the Potency was 23.5 µM (active).
